The list is not random: actives were taken first. Their share in the collection is about 5.2%.
A3G deaminase – inhibitors of human APOBEC3G DNA deaminase; recombinant A3G, ssDNA deamination FAM/TAMRA fluorescence; inhibition, % at 20 µM; actives 0.28% (n = 330,000);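 active means inhibition of at least 40% at 20 µM, with no more than 30% in the related APOBEC3A deaminase screen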;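 further: plate controls were DMSO wells with A3G for no effect and wells lacking A3G enzyme for full effect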
Target sequence (Q9HC16 whole entry, looked up): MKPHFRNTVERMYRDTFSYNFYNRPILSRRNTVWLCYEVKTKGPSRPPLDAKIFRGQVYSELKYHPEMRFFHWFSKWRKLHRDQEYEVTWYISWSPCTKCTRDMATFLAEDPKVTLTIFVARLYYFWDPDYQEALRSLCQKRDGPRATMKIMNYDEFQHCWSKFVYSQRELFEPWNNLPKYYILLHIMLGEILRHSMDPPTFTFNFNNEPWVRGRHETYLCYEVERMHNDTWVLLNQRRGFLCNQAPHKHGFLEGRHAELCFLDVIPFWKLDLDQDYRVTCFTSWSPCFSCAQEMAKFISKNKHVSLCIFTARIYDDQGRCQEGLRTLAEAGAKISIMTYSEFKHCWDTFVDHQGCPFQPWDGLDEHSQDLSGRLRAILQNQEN
Yeast superoxide – yeast age-related superoxide inhibition as caloric restriction mimetic; AID 2690; superoxide response (% of plate mean), % at 10 µM; S. cerevisiae aged cells, superoxide DHE fluorescence; active compounds read low; actives 0.18% (n = 330,000);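 active means superoxide response under a set limit, about three screen SD below normal, cut at about 65% in these data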;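 further: yeast aged for seven days with compound at 30 °C before DHE staining; 100% = average MFI of all compound-treated wells on the plate with controls excluded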
ALR inh – blocks human ALR sulfhydryl oxidase activity; P55789; purified ALR, DTT oxidation, H2O2 HRP-luminol luminescence; inhibition, % (no concentration beside the values); actives 3.8% (n = 290,000); AID 485317;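 active means mean replicate inhibition above about 79%, with every replicate also reaching it, limit read from the data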
Target sequence (P55789 whole entry, looked up): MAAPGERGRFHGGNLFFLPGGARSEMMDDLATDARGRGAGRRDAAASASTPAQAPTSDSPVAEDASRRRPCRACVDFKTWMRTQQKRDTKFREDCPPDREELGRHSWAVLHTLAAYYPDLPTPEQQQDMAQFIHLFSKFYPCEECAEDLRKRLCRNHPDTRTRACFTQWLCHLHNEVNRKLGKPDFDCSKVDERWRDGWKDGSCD
APOBEC3A inh – blocks human APOBEC3A ssDNA deamination; actives 0.41% (n = 330,000); AID 493011; recombinant A3A, FAM/TAMRA ssDNA deamination fluorescence; inhibition, % at 20 µM; P31941;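 active means at least 40% inhibition at 20 µM here, with at most 30% in a related deaminase screen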;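 further: plate controls were A3A with DMSO for no effect and wells lacking A3A enzyme for full effect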
M18AAP inhibitor – PfM18AAP enzyme inhibition; actives 1.2% (n = 290,000); AID 1822; recombinant PfM18AAP, H-Glu-NHMec fluorogenic cleavage; inhibition, % at 7.35 µM;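 active means inhibition above the campaign mean inhibition over all tested compounds plus 3 SD, cut at about 28% in these data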;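 further: 0% = plate median of test compound wells and 100% = 2 mM ZnCl2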
CendR NRP1 mod – NRP-1/CendR interaction modulation. FAM-RPARPAR peptide binding to NRP-1, fluorescence polarization. inhibition, % at 25 µM. actives 0.85% (n = 360,000). AID 602438;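 active means inhibition or corrected inhibition above about 18%, plus a signal ratio from 0.5 to 1.5, limit read from the data, passing the limit was not always enough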
An asterisk follows results filed as active; nt = no result given.

SMILES	A3G deaminase	Yeast superoxide	ALR inh	APOBEC3A inh	M18AAP inhibitor	CendR NRP1 mod
CCOc1ccc(CNc2ccc3c(c2)ncn3C)cc1	-7.8	95.9	82.2*	-9.0	26.9	14.9
CN(CC(=O)NC1CCCCC1)S(=O)(=O)c1ccc(Cl)cc1	-2.8	89.7	-5.0	-0.7	-8.0	-2.2
CCC1(c2ccc(Cl)cc2)NC(=S)N(c2ccccc2)N1 (stereo not drawn)	-3.2	106.0	94.5*	-1.4	11.8	7.1
C/C(=N\Nc1nc(C)cc(-c2ccccc2)n1)c1ccc(O)cc1	-4.9	97.7	96.1*	-4.3	5.5	8.7
N#CC1=C(N)N(c2ccccc2)C2=C(C(=O)CCC2)C1c1cccs1 (stereo not drawn)	-9.0	96.4	12.1	-1.6	29.1*	-46.6
CC(C)NC(=O)c1c(CSc2ccccc2)noc1C(=O)NCc1ccccc1	2.6	92.3	1.4	3.3	nt	32.1*
CCCCNC(=S)NNC(=O)c1c(C)nc2ccccn12	-10.3	86.0	33.7	-0.5	38.2*	6.9
NC(=O)COc1ncn(-c2ccccc2)n1	2.4	116.7	-4.0	2.0	5.6	28.6*
COc1cc(OC)nc(Oc2ccc(NC(C)=O)cc2)n1	-1.7	84.7	-20.8	1.0	-5.5	-4.0
S=C(NNC(=S)Nc1ccc(Cl)cc1)NNc1ccccc1	nt	nt	nt	nt	nt	11.3
Cc1ccc(S(=O)(=O)N2CCN(C3CC(=O)N(Cc4ccccc4)C3=O)CC2)cc1C (stereo not drawn)	3.0	94.6	3.7	-0.1	-0.5	5.5
O=C(Nc1ccc(Cl)c(C(F)(F)F)c1)[C@@H]1CC=C[C@@H]2CCN(Cc3ccccc3)C(=O)[C@@H]21	3.7	100.2	-11.9	1.1	nt	13.4
CCN(CC)c1ccc(/C=N/N2CCN(Cc3ccccc3)CC2)cc1	-12.5	125.6	nt	-8.9	9.7	-10.4
COc1ccc(OC)c2c(C)cc(N3CCCN(C)CC3)nc12	-3.1	120.1	97.5*	-5.3	-1.5	1.2
COc1ccc(OC)c(S(=O)(=O)N2CCCC(C(=O)NCc3cccnc3)C2)c1 (stereo not drawn)	-9.2	87.7	-2.5	-2.1	-1.4	0.0
Cc1cc(-n2c(C)cc(C(=O)CSc3nnc4sc5ccccc5n34)c2C)no1	0.8	76.2	-13.2	0.2	6.2	11.3
Cc1cc(S(=O)(=O)NCc2ccccc2)ccc1OCC(=O)NCc1ccccn1	-7.0	103.4	-1.5	-1.0	-11.5	1.6
CCOc1cc(/C=C2\NC(=S)N(C)C2=O)ccc1OCc1ccc(C(=O)O)cc1	-0.2	94.7	88.8*	0.6	16.6	-30.9
O=C(c1ccc(Br)cc1)c1coc2ccc(O)cc12	-3.9	101.2	3.1	4.8	nt	-6.5
COc1ccc(CC(=O)N2CCN=C2SCc2cccc([N+](=O)[O-])c2)cc1	-14.4	95.1	99.3*	3.1	16.2	-0.3
COc1ccc2c(c1O)C(=O)c1ccccc1C2=O	3.8	88.6	-20.2	8.9	0.1	nt
CC(C)(C)c1csc(NC(=O)CSC2=NCCS2)n1	-3.6	103.5	99.3*	1.6	7.3	18.8
COc1cc(CC(=O)O)ccc1OCc1ccccc1	1.5	102.5	-20.9	1.8	-1.0	26.0*
C[C@@H]1CN([C@H](C)CO)C(=O)CCCn2cc(nn2)CO[C@H]1CN(C)S(=O)(=O)c1ccc(Oc2ccccc2)cc1	nt	nt	nt	nt	nt	6.7
COc1ccc(C/C(C)=N/NC(=S)Nc2ccccc2)cc1	-1.1	90.9	81.6*	-0.1	16.7	8.8
SMILES	A3G deaminase	Yeast superoxide	ALR inh	APOBEC3A inh	M18AAP inhibitor	CendR NRP1 mod
COC(=O)CC1SC(=O)NC1=Nc1ccc(OC)cc1 (stereo not drawn)	-1.0	98.6	-7.0	-5.9	11.8	-5.6
COc1ccc(NC(=O)C2CCC(C(C)(C)C)CC2)cc1S(=O)(=O)N1CCCCC1 (stereo not drawn)	-0.9	106.2	nt	1.8	-2.3	6.6
C/C(=N\Nc1ccc([N+](=O)[O-])cc1[N+](=O)[O-])C(C)(C)C(C(=O)O)C(=O)O	-0.4	119.4	83.1*	5.1	17.3	19.9
O=C(CCCC(=O)OCC(=O)c1cccs1)Nc1ccc(Oc2ccccc2)cc1	-8.3	105.6	3.7	-2.9	1.9	23.2*
C[C@@H]1CCC(=O)N(CC[C@H](Sc2ccc(Br)cc2)c2ccccc2)CC1	-11.1	87.4	-4.9	-4.2	nt	9.8
CC(Nc1ccc(Br)cc1)C(=O)NC(=O)NC1CCCCC1 (stereo not drawn)	nt	nt	nt	nt	nt	3.7
O=C(CNC(=O)c1ccc(F)cc1)NCc1ccccn1	-7.7	103.3	nt	-3.0	nt	6.2
CN1CCN(C(=S)Nc2ccc(Cl)cc2Cl)CC1	-5.5	97.2	nt	-1.6	-16.1	6.7
O=C(CCNC(=O)c1ccccc1Cl)N/N=C\c1ccc(O)cc1	-7.9	100.5	nt	-2.1	-7.6	0.9
COc1ccc(-c2oc3cc(OC)c(O)c(OC)c3c(=O)c2OC)cc1O	13.5	83.4	100.0*	-1.2	11.8	-6.9
Cc1cc(C(=O)N/N=C/c2cc(Br)cc(Br)c2OC(=O)c2cccc(F)c2)n[nH]1	-9.4	100.1	-4.3	-5.7	-4.1	20.3*
COc1cccc(NC(=O)CSc2ncnc3c2cnn3Cc2ccccc2)c1	-0.8	104.2	89.9*	6.1	4.7	-2.9
Cc1cccc(N2CCN(C(=O)c3cn4ccccc4n3)CC2C)c1 (stereo not drawn)	-3.5	101.3	83.0*	-0.8	0.6	-12.4
O=c1cc(CO)oc(C(Nc2ccccn2)c2ccsc2)c1O (stereo not drawn)	-2.1	88.8	-23.2	10.5	2.0	nt
C/C(=N\NC(=O)c1cc(C)oc1C)c1ccc(N2CCOCC2)cc1	-6.2	90.4	82.6*	-2.8	-1.6	-8.1
Cc1ccc(S(C)(=O)=O)cc1C(=O)Nc1ccc(S(=O)(=O)Nc2nccs2)cc1	-5.8	102.9	96.8*	-0.2	nt	-11.8
CN1CCc2nc3sc(C(=O)NCc4ccccc4)c(N)c3cc2C1	-7.4	80.1	-14.8	-1.5	29.2*	1.0
CCN(CCNC(=O)C1CCCN(Cc2nc(-c3ccc(OC)cc3)oc2C)C1)c1ccccc1 (stereo not drawn)	-3.8	104.3	96.5*	-2.2	2.5	2.0
COc1ccc(C(=O)CC(=O)c2ccc(OC)cc2)cc1	-5.8	91.9	-2.4	-4.6	-15.2	5.2
C=CCn1c(N)c(C(=O)Nc2ccccc2OC)sc1=S	-3.9	121.9	97.8*	-1.4	0.9	4.1
Cc1ccc(NCN2C(=O)C3C4C=CC(C4)C3C2=O)cc1 (stereo not drawn)	-7.3	99.8	61.5	0.2	-13.4	-12.0
C=CCn1c(CNC(=O)c2cccs2)nnc1SCC(=O)c1ccc(Br)cc1	-1.9	101.0	86.2*	1.2	4.5	-11.3
Cc1nc(Nc2ccc(O)cc2)c2c3c(sc2n1)CCCC3	-7.5	84.8	98.3*	1.6	3.7	-10.5
O=C(COC(=O)[C@@H]1CCCN1C(=O)c1cccs1)Nc1ccc(Br)cc1	-5.9	80.5	3.2	-1.0	nt	-17.3
CC(=O)OC[C@@H]1CN(Cc2cccc(C(F)(F)F)c2)C[C@H](n2cnc3c(N4CCOCC4)ncnc32)O1	nt	nt	nt	nt	nt	-24.8
Cc1ccc(C(=O)Nc2cccc([N+](=O)[O-])c2)cc1S(=O)(=O)Nc1ccc(C(=O)O)cc1	-3.7	87.5	82.2*	-0.9	-5.3	-0.1
O=S(=O)(Nn1c(O)c(C=C2N=c3ccccc3=N2)sc1=S)c1ccccc1	-6.8	96.0	nt	-4.3	25.1	-23.0
